# ChEMBL document CHEMBL3988442, “University of Dundee, Small-Polar-MMV Screening Library” (2021)
# Among all 69,000 compounds or so, about 950 (1.4%) showed an effect of 50% or more. Shown is part of a subset that was picked to be rich in strong results.
# Test system: Mycobacterium tuberculosis
# Test: Cornell M. t heat shock assay; also: in the data most compounds retested in dose-response had high values
# Format: functional, organism-based
# Parameters: dose or concentration left out as unconfirmed
row,SMILES,Percent Effect
1,COc1c(CNC(c2ccc(F)cc2)c2nccn2C)c(C)nn1C (stereo unspecified),-11.67%
2,Cc1nc(C(C)NC(=O)NCc2nccn2CC(C)C)cs1 (stereo unspecified),0.1192%
3,CC(CCSc1ccccc1)N1CCCN(C(N)=O)CC1 (stereo unspecified),30.42%
4,CCOCC(=O)Nc1ccc(-n2ccc(C(N)=O)n2)cc1,15.42%
5,CCC(CNC(=O)c1ccccn1)N1CCc2ccccc2C1 (stereo unspecified),64.91%
6,O=C(O)C(F)(F)F.O=C(O)C(F)(F)F.c1cc(CO[C@H]2CC[C@H]3[C@H]2OCCN3Cc2nccs2)ccn1,-1.961%
7,CN(C)C(=O)c1nc2c(s1)CCCN2Cc1ccccc1,1.043%
8,COc1cccc(Nc2nc(C3CCNCC3)c3ccccn23)c1.Cl,10.85%
9,CCCN(C(=O)c1ccccn1)c1nc2c(s1)CCc1c-2cnn1C,103.2%
10,c1ccc(-c2nc(CNCC3CCCN3c3cccnn3)co2)cc1 (stereo unspecified),102.8%
11,CC(=O)N1CCCC1c1nnn2cc(-c3ccncc3)ccc12.O=C(O)C(F)(F)F (stereo unspecified),8.291%
12,O=C(O)C(F)(F)F.O=C(O)C(F)(F)F.c1cnc(N2CCC3(COCCN(CC4CCOCC4)C3)C2)nc1 (stereo unspecified),-23.85%
13,CCOc1ccc(C(=O)N2CCN(c3nccn3C)CC2)cc1.Cl,-17.36%
14,Cc1ccc(CN2CCC[C@@H]3CN(C(=O)c4ccco4)C[C@@H]32)s1.O=C(O)C(F)(F)F,-26.86%
15,CCc1cc(=O)n(CC(=O)NCC2CCCO2)c(-c2cccc(F)c2)n1 (stereo unspecified),19.5%
16,CN(C)CCN1CCC2(CCN(C(=O)c3cccc(F)c3)CC2)C1=O.O=C(O)C(F)(F)F,-26.99%
17,Clc1ccccc1C1(c2ccnc(C3CCCC3)n2)CCNCC1,57.06%
18,O=C(c1ccsc1)N1CC[C@H]2C[C@@H](c3nnc(C4CC4)o3)O[C@@H]2C1,26.95%
19,CC(c1ccc(F)cc1)N1CCN(Cc2nccn2C)CC1 (stereo unspecified),-10.33%
20,COc1ncccc1CN1C[C@H]2CCN(c3ccc(C)nn3)C[C@H]2C1.O=C(O)C(F)(F)F,16.3%
21,CS(=O)(=O)N1CCc2ccc(=O)n(CCN3CCCC3)c2CC1.O=C(O)C(F)(F)F,21.99%
22,CCn1nc(C)c2nc(C)nc(NCCc3ccc(C)cc3)c21,69.41%

row,SMILES,Percent Effect
1,CC(C(N)=O)n1nc(-c2cccs2)cc(N)c1=O (stereo unspecified),10.66%
2,O=C(CCc1ccccc1)C1CCCN(Cc2cncn2C2CC2)C1 (stereo unspecified),5.776%
3,CCOCC1CN(C(=O)N(C)C)Cc2nnn(CC3CC3)c21 (stereo unspecified),1.23%
4,Cn1cnc(S(=O)(=O)N2CCCC2)c1Cl,74.4%
5,CN(CCc1cccs1)C1CCCN(Cc2noc(C3CC3)n2)C1 (stereo unspecified),32.3%
6,CCOC1COC2(CCN(Cc3ccc(F)cc3)CC2)C1.O=C(O)C(F)(F)F (stereo unspecified),-14.13%
7,Cn1cc(CNC2CCc3c(ccc(=O)n3Cc3cccnc3)C2)cn1.O=C(O)C(F)(F)F.O=C(O)C(F)(F)F (stereo unspecified),12.8%
8,CCc1nc(CN2CCCN(C(=O)c3cnc[nH]3)CC2)cs1,30.64%
9,COc1cccc(OCCNCc2ccccc2)c1.O=C(O)C(=O)O,-6.728%
10,O[C@@H]1CN(CC2=Cc3cc(Cl)ccc3OC2)CC[C@H]1N1CCCCCC1,85.47%
11,Cc1cs/c(=N\C(=O)c2c3c(nc4onc(C)c24)CCC3)[nH]1,-0.1888%
12,CC(c1ccccc1Cl)N(C)Cc1nc2c(cnn2C)c(=O)[nH]1 (stereo unspecified),-6.582%
13,COCCN(CCOC)C(=O)c1cn(C(C)(C)C)c2ncccc12,20.52%
14,CCn1ccc(NC(=O)CN2C(=O)CC(C)(C)c3ccccc32)n1,2.312%
15,O=C(Nc1c(N2CCCC2)cccc1N1CCCC1)c1cnccn1,26.63%
16,O=C(Nc1ccc(N2CCCC2)nc1)N1CCc2sccc2C1,0.2913%
17,CS(=O)(=O)CCn1ccc(NC(=O)Cc2ccccc2Cl)n1,-16.05%
18,O=C(O)C(F)(F)F.O=C(c1cnccn1)N1C[C@@H](OCc2cccnc2)[C@H]2OCCC[C@H]21,-23.96%
19,Cc1ccc(CN2CCC(O)(Cn3nc(-c4cccs4)oc3=O)CC2)o1.O=C(O)CC(O)(CC(=O)O)C(=O)O,5.66%
20,Cc1cccc(COc2ccc(C(C)N)cc2)c1.Cl (stereo unspecified),2.748%
21,CC(C)N(C)CC(=O)Nc1ccc(-n2ccc(C(N)=O)n2)cc1,4.536%
22,CCOc1cc(CN[C@@H]2COC[C@H]2Cc2cc(C)no2)ccc1O.O=C(O)CC(O)(CC(=O)O)C(=O)O,-17.97%

row,SMILES,Percent Effect
1,O=C(CCn1c(=O)oc2ccccc21)NCC(O)c1ccc(F)c(F)c1 (stereo unspecified),64.78%
2,CC(C)n1c2ccccc2c2c1cc(C(=O)O)n2C(=O)N(C)C,64.45%
3,CC[C@@H]1N(Cc2ccc(C)o2)CCC[C@]12CCC(=O)N2CCOC.O=C(O)C(F)(F)F,-28.97%
4,CN(C)CCNC(=O)c1sc2ccccc2c1C1CCC(CN)CC1.Cl (stereo unspecified),20.1%
5,C[C@@H]1CN(CCc2ccccc2)C[C@]12CCN(CC(=O)N(C)C)C2=O.O=C(O)C(F)(F)F,2.052%
6,Cc1ccoc1C(=O)N1CC[C@@H]2CN(C3CCOCC3)CCO[C@@H]2C1.O=C(O)C(F)(F)F,6.269%
7,Cc1[nH]/c(=N\C(=O)c2csc(NC3CC3)n2)sc1C,102.4%
8,Cl.O=C(NCc1cccc(Cl)c1)C1=NOC2(CCNC2)C1 (stereo unspecified),-31.4%
9,NC(=O)N1CCCC(C(=O)NCc2ccccc2OC(F)(F)F)C1 (stereo unspecified),35.38%
10,Cc1cccc(C(=O)N2C[C@@H]3COC[C@@H](CC(=O)N4CCCC4)[C@@H]3C2)n1.O=C(O)C(F)(F)F,-12.77%
11,O=C(CC1CC1)N1CCn2cc(Cn3cccn3)nc2C1.O=C(O)C(F)(F)F,-0.6568%
12,Cc1nc(CN2CCC3(C2)CN(Cc2ccco2)C3)cs1,18.48%
13,Cc1noc(C)c1CN1C(=O)[C@H]2CC[C@@H]1CN(C(=O)c1cscn1)C2,9.12%
14,CN(CC1CCCO1)c1nc(-c2cccnc2)nc2c1CCNCC2 (stereo unspecified),-30.46%
15,CCOc1cc(C)nc(N2CCN(C(=O)c3cc(C)on3)CC2)n1,-16.01%
16,Cl.O=C(NCc1ccc(Cl)cc1)N1CCN(CC(O)C2CC2)CC1 (stereo unspecified),7.084%
17,CCc1c(C)sc(NC(=O)CN2CCOCC2)c1C(=O)OC,24.22%
18,Cc1ccc(N2CCO[C@H]3CN(Cc4ccc(F)cc4)C[C@H]32)nn1.O=C(O)C(F)(F)F.O=C(O)C(F)(F)F,-13.42%
19,Cc1ccc(CN2CC[C@@H](NC(=O)c3cccnc3)[C@H](O)C2)o1,8.326%
20,O=C(O)C(F)(F)F.O=C(O)C(F)(F)F.O=C1[C@H]2CN(Cc3cccs3)C[C@H]2CN1CCN1CCCC1,-16.55%
21,CCCc1nc(CNC2(c3nccs3)CCCC2)cs1,94.85%
22,Cc1cc(C(=O)N2CCc3nc(C4CCCCN4)ncc3C2)cs1.Cl (stereo unspecified),-19.38%

row,SMILES,Percent Effect
1,O=C(O)C(F)(F)F.O=C1[C@H]2CN(Cc3ccco3)C[C@H]2CN1c1ccsc1,26.88%
2,CN(CC(=O)N(C)C1CCCCC1)Cc1nc2ccccc2c(=O)[nH]1,97.32%
3,COc1ccc(CN(Cc2cncn2C)CC2CCCO2)cc1.O=C(O)CC(O)(CC(=O)O)C(=O)O (stereo unspecified),1.542%
4,CN(C)C(=O)COCC1CN(Cc2ccoc2)Cc2ncn(C)c21.O=C(O)C(F)(F)F.O=C(O)C(F)(F)F (stereo unspecified),-26.5%
5,COCCC(C)NS(=O)(=O)c1ccc(C)c(N(C)C)c1 (stereo unspecified),1.91%
6,Fc1ccc(F)c(CN2CCC(c3n[nH]c4ncccc34)CC2)c1.O=C(O)CC(O)(CC(=O)O)C(=O)O,-14.52%
7,Cc1nc(CN2CCCC(N(C)c3ccc(C#N)cn3)C2)no1 (stereo unspecified),-30.96%
8,O=C(O)C(F)(F)F.O=C(O)C(F)(F)F.c1ccc(OCC2C[C@@H]3[C@@H](C2)OCCN3Cc2ccoc2)nc1 (stereo partly specified),14.26%
9,Cc1cc(N2CCCC2c2nnc3n2CCCCC3)nc(C)n1 (stereo unspecified),66.84%
10,COc1ccc(CN2C[C@H]3C[C@H](C(=O)Nc4cccnc4)[C@@H](C2)O3)cc1,4.187%
11,c1nc(CCNc2nc(C3CC3)nc3c2CCNCC3)c[nH]1,-37.66%
12,CCCS(=O)(=O)NCCn1ccc(-c2cccs2)n1,-4.478%
13,CN1CCN(C(=O)c2ccc3c(c2)nc(N2CCOCC2)n3C)CC1=O,2.08%
14,CN(C)CCN1CCCC12CCN(C(=O)c1ccoc1)CC2.O=C(O)C(F)(F)F.O=C(O)C(F)(F)F,-7.317%
15,Cc1cc(C)cc(CNC(c2ccccc2)c2nccn2C)c1 (stereo unspecified),112.3%
16,CC(C)(C)c1ncc(C(=O)NC(C(N)=O)c2ccccc2)s1 (stereo unspecified),-32.92%
17,O=C(CCN1CCN(c2ccc3nncn3n2)CC1)N1CCCCC1,-7.972%
18,Cc1cc(NC(=O)C(C)C)n(-c2nc(C)c(C)c(=O)[nH]2)n1,104.4%
19,CCCC(O)CN1CCC(=O)N(CC2CC2)Cc2cc3c(cc21)OCO3 (stereo unspecified),15.68%
20,COc1ccc(NC(=O)N(CCO)Cc2ccsc2)c(OC)c1,-10.14%
